Screening data from PubChem BioAssay.
TPT1 inh: Candida albicans TPT1 enzyme inhibitors, primary screen, biochemical, fluorescence polarization | actives 0.81% (n = 300,000) | inhibition, % at 5 µM | recombinant caTPT1, FP RNA substrate dephosphorylation;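 active = inhibition above the mean of all tested compounds plus 3 SD, set per screening campaign, cut at about 24% in these data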;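 note: plate controls were DMSO alone for no effect and ferristatin control at 100 nM for full effect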
Myeloid diff MLP: induction of myeloid progenitor differentiation, primary screen, cell-based, flow cytometry, MLPCN library | calls only at 10 µM | actives 1% (n = 360,000) | AID 624256, 2012 | ER-HoxA9 myeloid progenitors, lysozyme-GFP differentiation;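 active = normalized GFP-positive differentiation at or above the plate's own cutoff, the solvent-only control mean plus 3 SD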;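 note: cells exposed to compound for four days before flow analysis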
Rpn11 inh: Rpn11 (PSMD14) deubiquitinase inhibitors, primary screen, biochemical, fluorescence polarization, uHTS | 26S proteasome non-ATPase regulatory subunit 14 (Homo sapiens), O00487 | human 26S proteasome, Ub4-pepOG fluorescence polarization; 20S core pre-blocked with epoxomicin | inhibition, % at 20 µM | actives 0.59% (n = 360,000);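 active = inhibition at 20 µM, scaled to each plate's controls, above about 33%, limit read from the data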
HNF4A DNA FP: change in binding of human HNF4A to DNA, primary screen, biochemical, fluorescence polarization, FITC-DNA; 1 h; actives 0.3% (n = 360,000); activity change, % at 10 µM; Hepatocyte nuclear factor 4-alpha (Homo sapiens), P41235; in the data active = activity change above about 30%, passing the limit was not always enough
Target sequence (P41235 whole entry, looked up): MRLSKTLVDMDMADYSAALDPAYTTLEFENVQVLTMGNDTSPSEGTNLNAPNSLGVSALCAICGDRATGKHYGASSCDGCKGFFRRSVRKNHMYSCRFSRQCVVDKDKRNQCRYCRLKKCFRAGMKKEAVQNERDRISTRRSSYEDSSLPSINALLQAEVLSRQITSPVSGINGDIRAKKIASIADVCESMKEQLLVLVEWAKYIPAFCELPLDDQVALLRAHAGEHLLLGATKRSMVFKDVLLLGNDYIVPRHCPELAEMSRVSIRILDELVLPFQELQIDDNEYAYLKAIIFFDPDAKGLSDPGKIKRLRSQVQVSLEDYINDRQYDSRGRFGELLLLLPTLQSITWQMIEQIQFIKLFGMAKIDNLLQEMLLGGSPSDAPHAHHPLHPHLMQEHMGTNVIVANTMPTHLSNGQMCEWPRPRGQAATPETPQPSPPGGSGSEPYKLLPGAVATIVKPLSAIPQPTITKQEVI
Starred values were filed as active, the others as inactive; i = inactive; . = no result shown; + = active, no number; ! = a repeat was not active. Most compounds without a hit are left out; they make up all but 2.1% or so of the library.

SMILES | TPT1 inh | Myeloid diff MLP | Rpn11 inh | HNF4A DNA FP
Fc1ccccc1NC(=S)N1CCN(Cc2ccccc2)CC1 | 8 | i | -3 | -2
CCOc1ccc(NC(=O)c2ccc(NC(=O)c3ccc(NC(N)=O)cc3)cc2)cc1 | . | i | 106* | -13
C/C(=N\NC(=O)C(=O)Nc1ccc(C)cc1)c1ccncc1 | -1 | i | -4 | -5
CCN(CC)c1ccc2ccc(=O)oc2c1 | 9 | i | 3 | -1
CC1CCN(CC(=O)N(C)c2c(N)n(Cc3ccccc3)c(=O)[nH]c2=O)CC1 | . | + | -2 | 6
CC(=O)c1ccc(OCC(O)CN(C)CCOc2ccc(Br)cc2)cc1 (configuration not stated) | 0 | + | 0 | -3
CC(=O)N(Cc1ccc(F)cc1)C1=C(NCc2ccccc2)C(=O)c2ccccc2C1=O | . | + | -4 | 1
CCN(CC)c1cc(C)c2cc(NC(=O)c3ccccc3OC)ccc2n1 | 6 | + | 3 | -4
CN(Cc1ccccc1)C(=O)c1cccc(NC(=O)Cc2cccc(NC(=O)C3CCN(C(=O)C4CC4)CC3)c2)c1 | . | + | 3 | 0
CNc1c2c(nn1C)CCCC2 | 0 | +! | -4 | -1
Nc1ccc2c(c1)Nc1ccccc1CC2 | 1 | + | -2 | 0
Cc1nonc1OCCNCc1c(C(=O)N2CCCCCCC2)nc2ccc(Cl)cn12 | -2 | i | 3 | 3
CN(C(=O)COC(=O)c1ccc2ccccc2n1)C1CCCCC1 | . | i | -3 | -1
NC1=NC2(CCCCC2)N(c2cccc(Cl)c2)C(N)=N1 | -1 | + | -1 | -3
N/C(=N/OC(=O)c1ccccc1Cl)c1ncc([N+](=O)[O-])s1 | 3 | + | 10 | 0
O=[N+]([O-])c1cc(C(F)(F)F)cc([N+](=O)[O-])c1NCCCN1CCOCC1 | -3 | i | -4 | 62*
COc1ccccc1N1CCN(C(=O)CN(C)S(=O)(=O)c2cc(C)ccc2OC)CC1 | -4 | i | -2 | 0
Nc1ccc2ncccc2c1N | -9 | + | 7 | 5
N#Cc1nc(COc2ccccc2)oc1N1CCCCCC1 | 3 | i | -1 | -1
COc1ccc(/C=C2\SC(=S)N(CC3CCCO3)C2=O)cc1 (configuration not stated) | 0 | i | -3 | -1
Cc1cc(C)nc(SCc2nnc(SCc3ccccc3Cl)o2)n1 | 3 | i | 2 | 1
COc1cc2c(cc1OC)-c1nc3ccccc3c(=O)n1C(C)(C)C2 | -1 | + | 0 | 2
Cc1cc(=O)c(C(=O)O)nn1-c1ccccc1 | -1 | i | -5 | -2
Clc1ccc(-c2cn(-c3ccccc3)c3[n+]2CCS3)cc1 | -3 | . | -3 | -1
CC(=S)c1c(C)cc2cc(C)ccn12 | 0 | i | 5 | 0
SMILES | TPT1 inh | Myeloid diff MLP | Rpn11 inh | HNF4A DNA FP
Cc1ccccc1CSc1ccc2nnc(-c3ccccn3)n2n1 | -3 | + | -2 | 0
COC(=O)C1C2CC3c4[nH]c5cc(OC)ccc5c4CCN3CC2CC(OC(=O)CC(C)=O)C1OC (configuration not stated) | . | i | . | 49*
COc1ccc(N2C(=O)CC(Cc3ccccc3)C2=O)cc1 (configuration not stated) | -2 | i | -2 | -1
Cc1cccn2cc(-c3ccc(NC(=O)Cc4ccccc4)cc3)nc12 | 4 | i | 27 | 40*
COC(=O)c1c(C(=O)OC)c(-c2cccc(Cl)c2)n2c1CS(=O)(=O)C2 | -4 | + | 2 | 2
Cc1cc(/C=C2\SC(=O)N(C)C2=O)c(C)n1-c1ccc(O)cc1 | 3 | i | 2 | 2
CCN(CC)c1nc(C=Cc2ccc(N(C)C)cc2)c2nccnc2n1 | . | + | . | 105
Cc1cc(NC(=O)CSc2nc(=O)n(CCCN(C)C)c3c2CCCC3)no1 | 1 | i | -3 | 1
O=C(O)c1cc(-c2cccnc2)nc2ccc(Br)cc12 | 0 | + | -2 | 1
Cc1ccc(NC(=O)CN2C(=O)N/C(=C/c3cc(C)n(-c4cccc(C(=O)O)c4)c3C)C2=O)cc1 | . | i | -5 | -12
Cc1cccc(C)c1-n1nnnc1C(c1ccnc2ccccc12)N(CCN(C)C)Cc1ccccc1 (configuration not stated) | . | i | . | 5
O=C(CSc1nc2c(c(=O)[nH]1)CCCC2)Nc1ccc(Cl)cc1F | -4 | i | 6 | 6
CS(=O)(=O)N(CC(=O)Nc1ccc(CC#N)cc1)c1ccc(C23CC4CC(CC(C4)C2)C3)cc1 | -2 | + | 0 | -1
CCN(CC)C(=O)C1=C(C)N(Cc2ccc(OC)cc2)C(=O)C(CC(=O)NC2CC2)C1 (configuration not stated) | . | i | -2 | 4
CCOC(=O)N1CCN=C1SCc1ccc(Cl)c(Cl)c1 | 1 | i | -5 | 1
CCN(CC)S(=O)(=O)c1ccc(N2CCCCC2)c(NC(=O)/C(C#N)=C/c2ccc(OC)cc2)c1 | 1 | + | 29 | 4
Cc1nc(SCC(=O)NC(C)(C#N)C2CC2)c2c(-c3cccs3)csc2n1 (configuration not stated) | -1 | i | 10 | 0
CC1CCCC(C)N1C(=O)CSc1nc(N)cc(N)n1 (configuration not stated) | 1 | i | -4 | 53*
Cc1ccc(Cl)c(OCC(=O)OCC(=O)NC2CCCc3ccccc32)c1 (configuration not stated) | 0 | i | -4 | 1
CN1CCCN(C(=O)CNC(=O)c2ccccc2Br)CC1 | . | i | -3 | -1
CCO/C([O-])=N/c1sn[n+](C)c1C | 3 | i | -4 | 3
CC1(c2ccc3c(c2)OCCCO3)NC(=O)N(CC(=O)NCCc2ccccc2)C1=O (configuration not stated) | . | i | 10 | 3
CCC(C)NCC(=O)Nc1ccc(-c2nc3cc(NC(=O)CNC(C)CC)ccc3o2)cc1 (configuration not stated) | -2 | + | -1 | 0
COc1ccc(S(=O)(=O)NCc2cccnc2)cc1NC(=O)c1ccccc1C | . | i | 64* | -34
CC(=O)Nc1ccc(C(=O)N2CCN(S(=O)(=O)c3ccc4c(c3)OCCCO4)CC2)cc1 | . | i | -3 | -3
COc1ccc(NC(=O)Nc2nnc(-c3ccncc3)s2)cc1 | 0 | i | -2 | -2
Cc1cc(NS(=O)(=O)c2cn(C)nc2C)no1 | 2 | + | 3 | -3
CCCOc1ccccc1/C=C1\SC(N2CCCCC2)=NC1=O | -4 | i | -2 | 2
CCOC(=O)Nc1cc(N)ncn1 | . | i | -6 | 4
